Measurements reported in PubChem BioAssay (NCATS).
Records with an inconclusive call do not appear. The source made the active and inactive calls. Calls come from the whole dose curve; as a rule, active = well fitted cell-killing curve with a large enough effect; inconclusive = small, poorly fitted or top-dose-only effect, or effect the other way; inactive = flat fitted curve, though single readings scatter. Where a SMILES comes first, the peptide text is derived from it. [ ]: non-standard residue; d: D form. ξ: configuration not given here. ξPhe(βξ-Me) = CC(c1ccccc1)C(N)C(=O)O; GABA = NCCCC(=O)O

System: JEG-3
Test: Primary qHTS to identify gynecologic anti-cancer compounds using libraries of approved drugs and bioactive compounds (AID 1345084); note: nearly all actives have a fitted effect of over 55% in size
Conditions: Gynecologic cancer cell panel viability, ATPlite luminescence, 48 h; series mostly up to 57.5 µM; activity change, negative = cytotoxicity: at the top concentration
Procedure, shortened: (§1)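 Cell viability after 48 h drug treatment, ATPlite luminescence readout; five doses.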
% is set by controls: 0 for no effect and ±100 for the full control effect.

SMILES | activity change, negative = cytotoxicity
C=CC(C)(O)CC/C=C(\C)C(=O)OC1CC2(C(=O)O)CCC3(C)C(=CCC4C5(C)CCC(OC6OC(COC7OCC(O)C(O)C7O)C(O)C(OC7OCC(O)C(O)C7O)C6OC6OC(CO)C(O)C(O)C6OC6OCC(O)C(O)C6O)C(C)(C)C5CCC43C)C2CC1(C)C (centres undefined) | -1.3% [at 6.55 µM] (inactive)
C=C1CC2[C@]3(C)C(=C(O)C(=O)[C@@]2(C)[C@]2(C(=O)OC)C(=O)C(C)OC(=O)[C@@]12C)C(C)(C)C(=O)CC3O (some centres undefined) | -0.258% [at 25.3 µM] (inactive)
C=C1CCC(OC(C)=O)C2(C)CC3(O)OC(=O)C(C)=C3CC12 (centres undefined) | 1.85% (inactive)
C[C@@H]1CC[C@H]2C(C)(C)[C@H](O)[C@H](O)C[C@]2(C)[C@@]12Cc1c(O)cc3c(c1O2)CNC3=O | 15.8% [at 38.5 µM] (inactive)
C[C@H]1[C@H](C)CC[C@]2(C(=O)O[C@@H]3O[C@H](CO)[C@@H](O)[C@H](O)[C@H]3O)CC[C@]3(C(=O)O)C(=CCC4[C@@]5(C)CC[C@H](O[C@@H]6O[C@H](CO)[C@@H](O)[C@H](O)[C@H]6O)C(C)(C)C5CC[C@]43C)[C@H]12 (some centres undefined) | 1.79% [at 11.6 µM] (inactive)
C1CCN2CC3C[C@@H](CN4CCCC[C@@H]34)[C@H]2C1 | 4.48% (inactive)
O=C(COc1ccc(Cl)cc1)NC1CCC(NC(=O)COc2ccc(Cl)cc2)CC1 (centres undefined) | 2.03% (inactive)
COc1cc(C(O)C(CO)Oc2ccc(CCCO[C@@H]3O[C@@H](C)[C@H](O)[C@@H](O)[C@H]3O)cc2OC)ccc1O (some centres undefined) | 5.64% [at 25.3 µM] (inactive)
CC(C)=CC/C=C(/C)[C@H]1CC[C@]2(C)[C@@H]1[C@H](O)CC1[C@@]3(C)CC[C@H](O)C(C)(C)[C@@H]3[C@@H](O[C@@H]3O[C@H](CO)[C@@H](O)[C@H](O)[C@H]3O[C@@H]3O[C@@H](C)[C@H](O)[C@@H](O)[C@H]3O)C[C@]12C (some centres undefined) | 2.02% [at 25.3 µM] (inactive)
CC1CC(O)C2(C)C(C(=O)O)=CCCC2C1(C)CCc1ccoc1 (centres undefined) | -9.46% [at 38.5 µM] (inactive)
C/C=C(\C)C(=O)O[C@@H]1CC2[C@@H](CC=C3C[C@@H](O[C@H]4C[C@H](OC)[C@H](O[C@H]5C[C@H](OC)[C@H](O[C@H]6C[C@H](OC)[C@H](O[C@H]7C[C@@H](OC)[C@H](O[C@@H]8O[C@H](CO)[C@@H](O)[C@H](O)[C@H]8O)[C@@H](C)O7)[C@@H](C)O6)[C@@H](C)O5)[C@@H](C)O4)CC[C@@]32C)[C@@]2(O)CC[C@H](C(C)=O)[C@@]12C (some centres undefined) | -0.396% [at 6.55 µM] (inactive)
C[C@@H]1O[C@@H](O[C@H]2[C@H](OC(=O)[C@]34CCC(C)(C)C[C@H]3C3=CCC5[C@@]6(C)C[C@H](O)[C@H](O[C@@H]7O[C@H](CO[C@@H]8OC[C@H](O)[C@H](O)[C@H]8O)[C@@H](O)[C@H](O)[C@H]7O)C(C)(C)C6CC[C@@]5(C)[C@]3(C)C[C@H]4O)OC[C@@H](O)[C@@H]2O)[C@H](O)[C@H](O[C@@H]2OC[C@](O)(CO)[C@H]2O)[C@H]1O[C@@H]1OC[C@H](O)[C@H](O[C@@H]2OC[C@@H](O)[C@H](O)[C@H]2O)[C@H]1O (some centres undefined) | -3.85% [at 6.55 µM] (inactive)
O=C(NCC(=O)N1CC[C@H](NC2CCC(O)(c3ccc(-c4ncccn4)cn3)CC2)C1)c1cccc(C(F)(F)F)c1 (some centres undefined) | -2.82% (inactive)
CCNC(=O)CCC/C=C\C[C@@H]1[C@@H](/C=C/C(O)CCc2ccccc2)[C@@H](O)C[C@@H]1O (some centres undefined) | -13.4% (inactive)

System: OV90
Test: as above
Conditions: Gynecologic cancer cell panel viability, ATPlite luminescence, 48 h; series mostly up to 57.5 µM; activity change, negative = cytotoxicity: at the top concentration
Procedure, shortened: as §1

SMILES | activity change, negative = cytotoxicity
O=C(OCc1cccc(O)c1O[C@@H]1O[C@H](CO)[C@@H](O)[C@H](O)[C@H]1O)C1(O)C(=O)C2C=CC1C1C=CC(=O)C(O)(C(=O)OCc3cccc(O)c3O[C@@H]3O[C@H](CO)[C@@H](O)[C@H](O)[C@H]3O)C21 (some centres undefined) | -13.1% [at 11.6 µM] (inactive)
C/C=C(\C)C(=O)O[C@H]1[C@H](O)[C@]2(COC(C)=O)[C@H](O)C[C@]3(C)C(=CCC4[C@@]5(C)CC[C@H](O[C@@H]6O[C@H](C(=O)O)[C@@H](O[C@@H]7O[C@H](CO)[C@@H](O)[C@H](O)[C@H]7O)[C@H](O)[C@H]6O[C@@H]6O[C@H](CO)[C@@H](O)[C@H](O)[C@H]6O)[C@](C)(CO)C5CC[C@]43C)[C@@H]2CC1(C)C (some centres undefined) | -1.43% [at 11.6 µM] (inactive)
CC(=O)O[C@@H]1C[C@@]23C[C@@]24CC[C@H](OC2OC[C@@H](O)[C@H](O)[C@H]2O)C(C)(C)[C@@H]4CC[C@H]3[C@]2(C)CC3OC4(C[C@@H](C)C3[C@@]12C)OCC1(C)OC14 (some centres undefined) | 3.59% [at 25.3 µM] (inactive)
COc1ccc2c(c1O)OC[C@H]1c3ccc(O)cc3O[C@@H]21 | 0.799% (inactive)
CC1=CC(=O)C2C(C)(C)CCCC2(C)C12CCC1(COC(=O)C1)O2 (centres undefined) | 3.84% [at 38.5 µM] (inactive)
C[C@]1(O)CC[C@@H]2C(C(=O)O)=CO[C@@H](O[C@@H]3O[C@H](COC(=O)c4ccc(O)cc4)[C@@H](O)[C@H](O)[C@H]3O)[C@@H]21 | 7.9% [at 25.3 µM] (inactive)
O=C(c1ccccn1)c1cnn2c(-c3ccncc3)ccnc12 | 8.75% (inactive)
C=CC1(C)C=C2C(O)CC3C(C)(C(=O)O)CCCC3(C)C2CC1 (centres undefined) | 1.79% [at 38.5 µM] (inactive)
COC(=O)C1=CO[C@@H](O[C@@H]2O[C@H](COC(=O)/C=C/c3cc(OC)c(O)c(OC)c3)[C@@H](O)[C@H](O)[C@H]2O)[C@@H]2C(CO)=CC[C@H]12 | 6.19% [at 25.3 µM] (inactive)
CC12CCC3C(C)(C)C(O)CCC3(C)C1Cc1c(oc(C(=O)O)cc1=O)O2 (centres undefined) | -1.78% [at 38.5 µM] (inactive)
C=C(C)C(C)C1OC23CC4(CO2)C(CCC2C5(C)CCC(OC6OCC(O)C(OC7OC(CO)C(O)C(OC8OCC(O)C(O)C8O)C7O)C6OC6OC(CO)C(O)C6O)C(C)(C)C5CCC24C)C3C(C)(O)C1OC(C)=O (centres undefined) | -0.379% [at 11.6 µM] (inactive)
CC(=O)Oc1cc2c(s1)CCN([C@H](C(=O)C1CC1)c1ccccc1F)C2 | 5.24% (inactive)
Cc1ncc([N+](=O)[O-])n1CC(O)CN1CCOCC1 (centres undefined) | 1.68% (inactive)
O=C(c1ccc(NS(=O)(=O)c2cccc3cccnc23)cc1)N1CCN(CC2CC2)CC1 | 2.89% (inactive)
C/C(=C\CCC(C)(O)c1ccc(C)cc1)C(=O)O (centres undefined) | 2.97% (inactive)
COc1cc(C2Oc3c(OC)cc(/C=C/C(=O)OC[C@H]4O[C@@H](OC(C)(C)C(=O)O)[C@H](O)[C@@H](O)[C@@H]4O)cc3C2CO)ccc1O (some centres undefined) | -1% [at 25.3 µM] (inactive)
CC(C)CC1NC(=O)C(C(C)c2ccccc2)NC(=O)C(C(C)C)NC(=O)C(C)NC(=O)CCCNC(=O)C(Cc2c[nH]c3ccccc23)NC(=O)C(C)NC1=O (stereo not drawn) (cyclo([GABA]AV[ξPhe(βξ-Me)]LAW); configuration not given here) | -1.5% [at 25.3 µM] (inactive)
C=CC1C(O[C@@H]2O[C@H](CO)[C@@H](O)[C@H](O)[C@H]2O)OC=C(C(=O)OC)C1CC(=O)O (some centres undefined) | 4.94% [at 25.3 µM] (inactive)

SMILES | activity change, negative = cytotoxicity
CC1CCC2(NC1)OC1C(=O)C3C4CCC5CC(O[C@@H]6O[C@H](CO)[C@@H](O)[C@H](O)[C@H]6O[C@@H]6O[C@@H](C)[C@H](O)[C@@H](O)[C@H]6O)CCC5(C)C4CCC3(C)C1C2C (some centres undefined) | -0.96% [at 25.3 µM] (inactive)
C=C(C(=O)O)C1CCC(C)C2CCC(=O)OC2(C)C1 (centres undefined) | -2.27% (inactive)
CC1(C)C(=O)N2c3ccccc3[C@]3(CC(n4cnc5ccccc5c4=O)C(=O)O3)[C@H]2N1O (some centres undefined) | -10.3% [at 25.3 µM] (inactive)
CC(C)c1nc(N(C)S(C)(=O)=O)nc(-c2ccc(F)cc2)c1/C=C/[C@@H](O)C[C@@H](O)CC(=O)O | 1.9% (inactive)
O=C(O)Cc1nn(Cc2nc3cc(C(F)(F)F)ccc3s2)c(=O)c2nccnc12 | -1.12% (inactive)
O=C(O)CCc1cc2ccoc2cc1O[C@@H]1O[C@H](CO[C@@H]2OC[C@](O)(CO)[C@H]2O)[C@@H](O)[C@H](O)[C@H]1O | -0.19% [at 25.3 µM] (inactive)
COc1ccc(/C=C/C(=O)O[C@@H]2[C@@H](OC(C)=O)[C@@H](OC(C)=O)[C@H](O[C@H]3[C@@H]4C=CO[C@@H](O[C@@H]5O[C@H](CO)[C@@H](O)[C@H](O)[C@H]5O)[C@@H]4[C@@]4(CO)O[C@@H]34)O[C@H]2C)cc1O | 13.7% [at 25.3 µM] (inactive)
C=CC(C)(O)CC/C=C(\C)C(=O)OC1CC2(C(=O)O)CCC3(C)C(=CCC4C5(C)CCC(OC6OC(COC7OCC(O)C(O)C7O)C(O)C(OC7OCC(O)C(O)C7O)C6OC6OC(CO)C(O)C(O)C6OC6OCC(O)C(O)C6O)C(C)(C)C5CCC43C)C2CC1(C)C (centres undefined) | 0.467% [at 6.55 µM] (inactive)
C=C1CC2[C@]3(C)C(=C(O)C(=O)[C@@]2(C)[C@]2(C(=O)OC)C(=O)C(C)OC(=O)[C@@]12C)C(C)(C)C(=O)CC3O (some centres undefined) | -16.4% [at 25.3 µM] (inactive)
C=C1CCC(OC(C)=O)C2(C)CC3(O)OC(=O)C(C)=C3CC12 (centres undefined) | -3.43% (inactive)
C[C@@H]1CC[C@H]2C(C)(C)[C@H](O)[C@H](O)C[C@]2(C)[C@@]12Cc1c(O)cc3c(c1O2)CNC3=O | 4.89% [at 38.5 µM] (inactive)
C[C@H]1[C@H](C)CC[C@]2(C(=O)O[C@@H]3O[C@H](CO)[C@@H](O)[C@H](O)[C@H]3O)CC[C@]3(C(=O)O)C(=CCC4[C@@]5(C)CC[C@H](O[C@@H]6O[C@H](CO)[C@@H](O)[C@H](O)[C@H]6O)C(C)(C)C5CC[C@]43C)[C@H]12 (some centres undefined) | -4.18% [at 11.6 µM] (inactive)
C1CCN2CC3C[C@@H](CN4CCCC[C@@H]34)[C@H]2C1 | 4.97% (inactive)
O=C(COc1ccc(Cl)cc1)NC1CCC(NC(=O)COc2ccc(Cl)cc2)CC1 (centres undefined) | 0.0151% (inactive)
COc1cc(C(O)C(CO)Oc2ccc(CCCO[C@@H]3O[C@@H](C)[C@H](O)[C@@H](O)[C@H]3O)cc2OC)ccc1O (some centres undefined) | -0.72% [at 25.3 µM] (inactive)
CC(C)=CC/C=C(/C)[C@H]1CC[C@]2(C)[C@@H]1[C@H](O)CC1[C@@]3(C)CC[C@H](O)C(C)(C)[C@@H]3[C@@H](O[C@@H]3O[C@H](CO)[C@@H](O)[C@H](O)[C@H]3O[C@@H]3O[C@@H](C)[C@H](O)[C@@H](O)[C@H]3O)C[C@]12C (some centres undefined) | -2.22% [at 25.3 µM] (inactive)
CC1CC(O)C2(C)C(C(=O)O)=CCCC2C1(C)CCc1ccoc1 (centres undefined) | 0.752% [at 38.5 µM] (inactive)
